Test results: PubChem BioAssay (NCI)
This is part of a sample that, as a whole, favours compounds with a hit. Of some 83,000 tested, about 20% had one in any assay.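 Cell lines were cultured in 96-well plates, exposed to a single compound concentration, and assessed for percent growth 48 hours later.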 Values without a mark were called inactive. Calls of active or inactive are those of the source. How the source made its calls: active means growth percent below 10; inactive means the rest.

What was measured:
Test in all cases: NCI-60 one-dose screen, 48 h (100 = growth as untreated, 0 = no growth, -100 = all killed)
Details in all cases: 10 µM unless noted
HCT-15 colon = test system: HCT-15 colon
HT29 colon = test system: HT29 colon
SNB-75 CNS = test system: SNB-75 CNS
SNB-19 CNS = test system: SNB-19 CNS
U251 CNS = test system: U251 CNS
PC-3 prostate = test system: PC-3 prostate
SK-MEL-5 melanoma = test system: SK-MEL-5 melanoma
UACC-62 melanoma = test system: UACC-62 melanoma
LOX IMVI melanoma = test system: LOX IMVI melanoma
SK-MEL-28 melanoma = test system: SK-MEL-28 melanoma
SK-MEL-2 melanoma = test system: SK-MEL-2 melanoma
EKVX NSCLC = test system: EKVX NSCLC
SN12C renal = test system: SN12C renal
TK-10 renal = test system: TK-10 renal
ACHN renal = test system: ACHN renal
CAKI-1 renal = test system: CAKI-1 renal
A498 renal = test system: A498 renal
CCRF-CEM leukemia = test system: CCRF-CEM leukemia
MOLT-4 leukemia = test system: MOLT-4 leukemia
UO-31 renal = test system: UO-31 renal

| Compound | growth (HCT-15 colon) | growth (HT29 colon) | growth (SNB-75 CNS) | growth (SNB-19 CNS) | growth (U251 CNS) | growth (PC-3 prostate) | growth (SK-MEL-5 melanoma) | growth (UACC-62 melanoma) | growth (LOX IMVI melanoma) | growth (SK-MEL-28 melanoma) | growth (SK-MEL-2 melanoma) | growth (EKVX NSCLC) | growth (SN12C renal) | growth (TK-10 renal) | growth (ACHN renal) | growth (CAKI-1 renal) | growth (A498 renal) | growth (CCRF-CEM leukemia) | growth (MOLT-4 leukemia) | growth (UO-31 renal) |
| --- | --- | --- | --- | --- | --- | --- | --- | --- | --- | --- | --- | --- | --- | --- | --- | --- | --- | --- | --- | --- |
| CN(C)CCCCNc1ccc(NCCCCN(C)C)c2c1C(=O)c1c(O)ccc(O)c1C2=O | -66.4% (active) | -52.3% (active) | 79.5% | 2.06% (active) | -85.6% (active) | -76.9% (active) | 89.4% | 104% | -79% (active) | 112% | 98.2% | -76.2% (active) | 64.2% | -93.6% (active) | -89.2% (active) | -91.7% (active) | 92.4% | -28.5% (active) | -34.6% (active) |  |
| CN1CCN(C2=C(Cl)C(=O)c3ccccc3C2=O)CC1 | 33% | 66.7% | 90.9% | 93.1% | 87% | 60.5% | 26.8% | 32.9% | 11.4% | 73.8% | 45.8% | 89.3% | 79.1% |  | 82.9% | 77% | 88.6% | 75.5% | 79.7% | 75.4% |
| COc1cc2c(cc1OC)-c1ccc3cc4c(cc3c1N(CCCN1CCCCC1)C2)OCO4 | 47.5% | 25.4% | 51.3% | 42.6% | 42.1% | 29.3% | 44.9% | 59.2% | 32.5% | 80.4% | 68.8% | 69.4% | 30.5% | 73.2% |  |  | 65% | 19.6% | 6.01% (active) | 37.6% |
| NC(N)=N/N=C/c1ccc(Br)cc1 | 23.4% | 9.57% (active) | 34% | 35.8% | 25.4% | 27.8% | 13.2% | 36.3% | 43% | 58.9% | 77.8% | 62.4% |  | 13.9% | 44.5% | 27.1% | 44.8% | 32.6% | 38.9% | 47.4% |
| COc1ccc(C2CC(c3ccccc3)=NN2c2nc(C)c(C(C)=O)s2)cc1 (configuration not stated) | 98.7% | 102% | 90.2% | 99.3% | 100% | 97% | 103% | 91.5% | 94.6% | 112% | 98.4% | 94.6% | 105% |  | 95.5% | 86.6% |  | 96.3% | 102% | 77.4% |
| COc1cc2c(cc1OC)-c1ccc3cc4c(cc3c1N(CCCN(C)C)C2)OCO4 | 52% | 11.5% | 44.1% | 25.3% | 18.2% | 23% | 43.9% | 44% | 19.5% | 58.8% | 45.4% | 60% | 27.4% | 46.6% |  |  | 8.3% (active) | 20.5% | 8.66% (active) | 38.7% |
| CN(C)CCOC(=O)Nc1ccc(Cl)cc1 | 108% | 82.7% | 96.3% | 106% | 101% | 65.4% | 99% | 97.2% | 101% | 115% | 79.4% | 101% | 107% |  |  |  | 113% | 80.5% | 89.9% | 71.2% |
| CN=C1C=CC(=C(c2ccc(N(C)C)cc2)c2ccc(N(C)C)cc2)C=C1 | 7.06% (active) | -37.2% (active) | -26.7% (active) | 3.16% (active) | -57.5% (active) | 2.74% (active) | -98.5% (active) | -50.2% (active) | -59.3% (active) | -44.9% (active) | -52.4% (active) | 3.72% (active) | -32.1% (active) |  | -53.4% (active) | 9.65% (active) | -27.4% (active) | 3.67% (active) | 3.36% (active) | -14.2% (active) |
